Inconclusive results are not listed. Calls of active or inactive are those of the source. Unless noted, calls come from the whole dose curve; as a rule, active = well fitted curve in either direction with a large enough effect (not every such curve was filed as active); inconclusive = small, poorly fitted or top-dose-only effect, or another doubt; inactive = flat fitted curve, though single readings scatter.
Assays:
[1] = target: Cytochrome P450 1A2 (Homo sapiens) (UniProt P05177); assay: p450-cyp1a2 (AID 410; calls by dose curve; note: potency is the fitted concentration of half-maximal effect)
Method in brief: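 Human CYP1A2 (20nM) demethylated Luciferin-ME at its Km (100uM) in 100mM KPO4. After 10 min compound preincubation, NADPH regeneration ran the reaction 60 min at room temperature. Luciferin was read by luminescence, normalized to 57 uM furafylline.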

[2] = NFAT Signaling Pathway (AID 444); details: Jurkat NFAT-bla M1, carbachol, beta-lactamase ratio, 5 h; at 7.69 µM (top of the series) unless noted;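 note: carbachol stimulus at about its EC50 of 1 µM final; % is set by controls: 0 for no effect and ±100 for the full control effect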
Method in brief: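 Jurkat cells with NFAT-driven β-lactamase reporter and co-expressed M1 receptor, stimulated with carbachol (final 1 uM, ~EC50), compound titration, 5 h at 37 °C. CCF4 loaded 1 h at RT; 460/530 nm ratio gave %activity and AC50.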

[3] = Stat Signaling Pathway (AID 446); details: ME-180 SIE beta-lactamase reporter, IL-6 stimulated, 5 h; at 7.69 µM (top of the series) unless noted;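 note: ME-180 cervical cancer cells given 40 pM IL-6 alongside compound; SIE-controlled beta-lactamase reporter measured as 460/530 nm FRET emission ratio; % is set by controls: 0 for no effect and ±100 for the full control effect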
Method in brief: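 ME-180 SIE-bla cells; overnight plating; cpd + IL-6 40 pM, 5 h, 37 C; LiveBLAzer 2.5 h RT; 460/530 nm emission ratio. Normalized to 300 pM IL-6 and 125 nM JAK inhibitor controls.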

[4] = target: Glucocorticoid receptor (Homo sapiens) (UniProt P04150); assay: GR-GFP Redistribution (AID 450;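 active = compounds whose dose series gives a full or clear partial fitted curve of increased nuclear translocation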; note: potency is the fitted concentration of half-maximal effect); details: U2OS GR-GFP nuclear translocation, laser cytometry, 2 h
[5] = target: Glucocorticoid receptor (Homo sapiens) (UniProt P04150); assay: GR-EFC Redistribution (AID 451; calls by dose curve; note: potency is the fitted concentration of half-maximal effect); details: CHO-K1 GR-EFC translocation, beta-gal luminescence, 2 h
Method in brief: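 CHO-K1 cells expressing nuclear EA and GR-ED fragments of b-gal; compounds titrated up to 46 uM final, 2 h at 37 C. GR nuclear translocation read as complemented b-gal luminescence after 1 h RT detection.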

[6] = target: Mitogen-activated protein kinase 10 (Mus musculus) (UniProt Q61831); assay: JNK3 AlphaScreen Assay (AID 530);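 note: kinase came from lysate of stimulated human HepG2 cells; signal reports phosphorylation of biotinylated GST-cJun 1-79 at Ser73 with 10 µM ATP; % is set by controls: 0 for no effect and ±100 for the full control effect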
Method in brief: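 qHTS format: compounds tested as titrations against IL-1beta/TNF-alpha-activated HepG2 lysate JNK3 with biotin-GST-cJun substrate and 10 uM ATP at room temperature. Loss of anti-phospho-cJun AlphaScreen signal indicates inhibition.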

[7] = Confirmation and Secondary Assay for Modulators of Hemoglobin Beta Chain Splicing at IVS2 654 locus (AID 910; active = well fitted curve in the direction sought with a large enough effect; an effect the other way counts as inactive or inconclusive;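 note: HeLa cells stably carrying EGFP split by mutant beta-globin IVS2-654 intron; % of control where 0% means no effect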)
Method in brief: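 HeLa cells stably expressing EGFP interrupted by β-globin IVS2-654 intron, seeded overnight in Opti-MEM/2% FCS, then treated 2 days at 37 °C. Restored splicing read as total peak GFP intensity per well by laser scanning cytometry (488 nm excitation, 500–520 nm emission); 500 nM antisense PNA as control.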

[8] = qHTS Assay for Lipid Storage Modulators (AID 1519; calls by dose curve); details: Drosophila S3 cells, BODIPY lipid droplet/cell ratio, laser cytometry, cells loaded with oleic acid; for activity change, negative = inhibition: at 57.5 µM (top of the series)
Method in brief: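 Cells seeded at 5,000 per well were treated with compounds over a concentration series and loaded with oleic acid (400 uM, as added). Lipid droplet fluorescence (488 nm excitation, 500-530 nm channel) was read by laser-scanning cytometry and normalized to 20 uM Triacsin C.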

[9] = target: Ubiquitin carboxyl-terminal hydrolase 1 (Homo sapiens) (UniProt O94782); assay: Inhibitors of USP1/UAF1: Pilot qHTS (AID 504865; active = well fitted curve in the direction sought with a large enough effect; an effect the other way counts as inactive or inconclusive;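 note: rhodamine fluorescence freed from ubiquitin-rhodamine substrate followed over time; top concentration of the series differs between compounds; % is set by controls: 0 for no effect and ±100 for the full control effect; nearly all actives have a fitted effect of over 35% in size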)
Method in brief: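 1nM USP1/UAF1 + cpd, 15 min RT; start w/ Ub-Rho 150nM final; kinetic FL 480/540 nm, 6 reads q60 s. Buffer 50mM HEPES pH 7.8, 0.5mM EDTA, 1mM TCEP, 0.01% Tween-20, 0.1 mg/ml BSA.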

[10] = Primary qHTS for small molecule stabilizers of the endoplasmic reticulum resident proteome: Secreted ER Calcium Modulated Protein (SERCaMP) assay (AID 1508630; active = well fitted curve in the direction sought with a large enough effect; an effect the other way counts as inactive or inconclusive; note: % is set by controls: 0 for no effect and ±100 for the full control effect)
Method in brief: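 GLuc-SERCaMP-expressing SH-SY5Y cells, pretreated 16 h with compound, are challenged with thapsigargin to empty ER calcium stores; after 4 h, coelenterazine is added directly to the medium and luminescence is imaged.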

[11] = AP1 Signaling Pathway (AID 357); details: ME-180 (cervical carcinoma) AP-1-bla reporter, EGF-induced, beta-lactamase ratio, 5 h; at 7.69 µM (top of the series) unless noted
Method in brief: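 First, ME-180 AP-1-bla cells were cultured overnight at 37 °C in low-serum Opti-MEM. Next, titrated compounds with EC50 EGF were incubated 5 hours. Finally, CCF4 was added for 2.5 hours and the 460/530 nm ratio recorded.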

[12] = target: 3',5'-cyclic-AMP phosphodiesterase 4B (Homo sapiens) (UniProt Q07343); assay: qHTS Assay for Inhibitors of PDE-IV (AID 607; active = well fitted activation curve with a large enough effect in the main read-out, with a control signal flat, not every such curve was filed as active; note: % of control where 0% means no effect)
Method in brief: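 ACTOne HEK293 cells carry a modified cAMP-gated CNG channel and express endogenous PDE4; plated 1000 cells/well, compounds up to 22.9 uM final. Membrane-potential dye fluorescence (ex 535/em 590) was read; parental cells received 10 uM forskolin + 100 uM RO 20-1724.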

[13] = target: Cytochrome P450 3A4 (Homo sapiens) (UniProt P08684); assay: qHTS Assay for Activators of Cytochrome P450 3A4 (AID 885; active = well fitted curve in the direction sought with a large enough effect; an effect the other way counts as inactive or inconclusive; note: nearly all actives have a fitted effect of over 65% in size)
Method in brief: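 20nM CYP3A4 + 25uM Luciferin-PPXE (=KM), 200mM KPO4; cpd 10 min RT; NADPH regen, 60 min RT; stop w/ detection buffer, 20 min; luminescence. Normalized to 57 uM ketoconazole.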

[14] = target: Dual specificity protein kinase CLK4 (Homo sapiens) (UniProt Q9HAZ1); assay: qHTS Assay for Inhibitors of CDC-like Kinase 4 (ADP-FP Assay) (AID 1795; active = well fitted curve in the direction sought with a large enough effect; an effect the other way counts as inactive or inconclusive;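 note: recombinant human CLK4 phosphorylating RS repeat peptide at 1 µM ATP; % is set by controls: 0 for no effect and ±100 for the full control effect; nearly all actives have a fitted effect of over 60% in size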)
Method in brief: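 FP readout: Orange Transcreener ADP2 tracer (4 nM) plus ADP antibody, read after 30 min at room temperature. Kinase step: 6.25 nM Clk4, 100 uM RS peptide, 1 uM ATP, pH 7.5, 1 h.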

[15] = target: Rap guanine nucleotide exchange factor 3 (Homo sapiens) (UniProt O95398); assay: Confirmatory qHTS for antagonist of cAMP-regulated guanine nucleotide exchange factor 3 (EPAC1) (AID 1645880; active = well fitted curve in the direction sought with a large enough effect; an effect the other way counts as inactive or inconclusive;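 note: plate controls were DMSO only for no effect and full effect of the ATA control for full effect; nearly all actives have a fitted effect of over 55% in size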)
Method in brief: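 Nucleotide exchange uses 100 nM EPAC1, 250 nM RAP1B-BODIPY-GDP and 50 uM GDP, with compounds in a concentration-titration series. After 5 min at room temperature, fluorescence (480 nm ex/540 nm em) is read every 5 min for 30 min. Data are normalized to control ATA and DMSO.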

[16] = target: Rap guanine nucleotide exchange factor 3 (Homo sapiens) (UniProt O95398); assay: Confirmatory qHTS for agonist of cAMP-regulated guanine nucleotide exchange factor 3 (EPAC1) (AID 1645881; active = well fitted curve in the direction sought with a large enough effect; an effect the other way counts as inactive or inconclusive;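 note: EPAC1 catalysed release of BODIPY-GDP from Rap1B seen as fluorescence loss; 100% = effect of cAMP agonist control; nearly all actives have a fitted effect of over 75% in size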)
[17] = target: Rap guanine nucleotide exchange factor 4 (Homo sapiens) (UniProt Q8WZA2); assay: Confirmatory qHTS for antagonist of cAMP-regulated guanine nucleotide exchange factor 4 (EPAC2) (AID 1645885; active = well fitted curve in the direction sought with a large enough effect; an effect the other way counts as inactive or inconclusive; note: % is set by controls: 0 for no effect and ±100 for the full control effect; nearly all actives have a fitted effect of over 25% in size)
[18] = measured here: cell count channel max response
[19] = measured here: lipid channel max response

Chain of Ubiquitin carboxyl-terminal hydrolase 1 (Homo sapiens) (O94782 whole entry, looked up): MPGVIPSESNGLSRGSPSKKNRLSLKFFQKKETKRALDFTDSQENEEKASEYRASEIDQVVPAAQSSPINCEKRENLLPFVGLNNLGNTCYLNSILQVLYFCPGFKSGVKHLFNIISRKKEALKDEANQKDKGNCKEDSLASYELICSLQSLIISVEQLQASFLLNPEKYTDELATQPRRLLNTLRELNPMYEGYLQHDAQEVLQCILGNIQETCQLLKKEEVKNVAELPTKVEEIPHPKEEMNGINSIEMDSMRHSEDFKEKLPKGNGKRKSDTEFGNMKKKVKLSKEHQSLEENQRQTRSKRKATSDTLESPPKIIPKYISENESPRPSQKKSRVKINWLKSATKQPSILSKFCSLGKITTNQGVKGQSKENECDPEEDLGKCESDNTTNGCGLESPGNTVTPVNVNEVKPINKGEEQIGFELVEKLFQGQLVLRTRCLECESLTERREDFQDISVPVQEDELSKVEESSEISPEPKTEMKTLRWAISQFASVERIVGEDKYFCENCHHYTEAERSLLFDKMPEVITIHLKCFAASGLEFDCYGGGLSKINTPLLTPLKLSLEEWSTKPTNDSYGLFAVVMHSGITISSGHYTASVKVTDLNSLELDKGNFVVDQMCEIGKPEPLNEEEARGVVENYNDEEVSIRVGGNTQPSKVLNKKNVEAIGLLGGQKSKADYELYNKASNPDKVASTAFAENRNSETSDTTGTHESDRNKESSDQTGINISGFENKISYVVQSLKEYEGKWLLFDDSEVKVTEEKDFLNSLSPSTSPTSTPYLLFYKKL
Chain of Glucocorticoid receptor (Homo sapiens) (P04150 whole entry, looked up, the tested form may be a part): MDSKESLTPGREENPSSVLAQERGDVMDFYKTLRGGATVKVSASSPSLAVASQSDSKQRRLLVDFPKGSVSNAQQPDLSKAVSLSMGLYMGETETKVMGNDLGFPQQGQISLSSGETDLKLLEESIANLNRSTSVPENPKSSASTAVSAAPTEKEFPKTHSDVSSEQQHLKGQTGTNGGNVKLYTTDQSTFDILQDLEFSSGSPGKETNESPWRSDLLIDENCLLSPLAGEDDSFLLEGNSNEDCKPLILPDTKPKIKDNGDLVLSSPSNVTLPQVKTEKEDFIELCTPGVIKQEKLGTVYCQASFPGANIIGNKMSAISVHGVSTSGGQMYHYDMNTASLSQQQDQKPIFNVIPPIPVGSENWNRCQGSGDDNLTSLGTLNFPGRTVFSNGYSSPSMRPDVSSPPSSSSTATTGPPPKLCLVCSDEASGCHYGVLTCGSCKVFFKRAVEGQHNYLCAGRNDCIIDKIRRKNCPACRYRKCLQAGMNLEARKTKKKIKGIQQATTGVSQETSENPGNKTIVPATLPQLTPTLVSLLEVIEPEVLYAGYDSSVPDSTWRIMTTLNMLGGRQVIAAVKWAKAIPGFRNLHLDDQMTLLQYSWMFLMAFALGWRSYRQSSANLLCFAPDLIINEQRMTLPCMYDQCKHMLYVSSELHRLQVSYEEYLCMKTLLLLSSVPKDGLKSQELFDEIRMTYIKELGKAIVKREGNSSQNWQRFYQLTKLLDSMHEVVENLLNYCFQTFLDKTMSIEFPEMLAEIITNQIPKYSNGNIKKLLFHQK
Chain of 3',5'-cyclic-AMP phosphodiesterase 4B (Homo sapiens) (Q07343 whole entry, looked up): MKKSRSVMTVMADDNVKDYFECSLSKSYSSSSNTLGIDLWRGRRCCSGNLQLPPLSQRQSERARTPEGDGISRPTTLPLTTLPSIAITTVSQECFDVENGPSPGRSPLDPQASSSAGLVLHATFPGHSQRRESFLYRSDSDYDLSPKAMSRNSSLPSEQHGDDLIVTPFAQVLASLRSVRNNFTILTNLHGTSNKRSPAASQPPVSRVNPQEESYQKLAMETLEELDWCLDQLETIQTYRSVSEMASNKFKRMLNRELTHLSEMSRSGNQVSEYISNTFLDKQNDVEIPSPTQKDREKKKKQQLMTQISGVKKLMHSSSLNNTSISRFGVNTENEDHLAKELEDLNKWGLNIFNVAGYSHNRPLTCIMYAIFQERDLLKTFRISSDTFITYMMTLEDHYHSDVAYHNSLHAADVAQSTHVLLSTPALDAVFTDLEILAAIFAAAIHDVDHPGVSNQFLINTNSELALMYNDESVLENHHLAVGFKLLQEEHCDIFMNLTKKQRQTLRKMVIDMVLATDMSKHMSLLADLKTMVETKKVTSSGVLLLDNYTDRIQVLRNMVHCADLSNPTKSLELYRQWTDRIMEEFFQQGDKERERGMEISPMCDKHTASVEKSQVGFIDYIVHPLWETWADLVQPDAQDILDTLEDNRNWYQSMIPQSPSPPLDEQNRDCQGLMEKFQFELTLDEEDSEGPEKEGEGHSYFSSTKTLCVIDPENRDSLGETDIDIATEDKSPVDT
Chain of Cytochrome P450 1A2 (Homo sapiens) (P05177 whole entry, looked up): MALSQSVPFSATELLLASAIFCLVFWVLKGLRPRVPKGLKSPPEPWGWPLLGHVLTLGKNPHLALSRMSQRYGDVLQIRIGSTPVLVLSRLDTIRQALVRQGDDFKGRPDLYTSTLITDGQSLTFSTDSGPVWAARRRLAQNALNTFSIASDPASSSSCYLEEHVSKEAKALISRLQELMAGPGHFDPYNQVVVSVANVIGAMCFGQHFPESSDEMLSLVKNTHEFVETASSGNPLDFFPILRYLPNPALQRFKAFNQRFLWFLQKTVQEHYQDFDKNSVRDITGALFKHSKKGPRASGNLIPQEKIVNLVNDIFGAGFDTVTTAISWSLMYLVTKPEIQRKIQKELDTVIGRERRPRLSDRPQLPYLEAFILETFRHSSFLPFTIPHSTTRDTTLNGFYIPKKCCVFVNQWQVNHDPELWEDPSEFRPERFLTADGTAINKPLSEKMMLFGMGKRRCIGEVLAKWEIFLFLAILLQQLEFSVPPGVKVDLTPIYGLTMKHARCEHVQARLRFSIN
Chain of Rap guanine nucleotide exchange factor 3 (Homo sapiens) (O95398 whole entry, looked up): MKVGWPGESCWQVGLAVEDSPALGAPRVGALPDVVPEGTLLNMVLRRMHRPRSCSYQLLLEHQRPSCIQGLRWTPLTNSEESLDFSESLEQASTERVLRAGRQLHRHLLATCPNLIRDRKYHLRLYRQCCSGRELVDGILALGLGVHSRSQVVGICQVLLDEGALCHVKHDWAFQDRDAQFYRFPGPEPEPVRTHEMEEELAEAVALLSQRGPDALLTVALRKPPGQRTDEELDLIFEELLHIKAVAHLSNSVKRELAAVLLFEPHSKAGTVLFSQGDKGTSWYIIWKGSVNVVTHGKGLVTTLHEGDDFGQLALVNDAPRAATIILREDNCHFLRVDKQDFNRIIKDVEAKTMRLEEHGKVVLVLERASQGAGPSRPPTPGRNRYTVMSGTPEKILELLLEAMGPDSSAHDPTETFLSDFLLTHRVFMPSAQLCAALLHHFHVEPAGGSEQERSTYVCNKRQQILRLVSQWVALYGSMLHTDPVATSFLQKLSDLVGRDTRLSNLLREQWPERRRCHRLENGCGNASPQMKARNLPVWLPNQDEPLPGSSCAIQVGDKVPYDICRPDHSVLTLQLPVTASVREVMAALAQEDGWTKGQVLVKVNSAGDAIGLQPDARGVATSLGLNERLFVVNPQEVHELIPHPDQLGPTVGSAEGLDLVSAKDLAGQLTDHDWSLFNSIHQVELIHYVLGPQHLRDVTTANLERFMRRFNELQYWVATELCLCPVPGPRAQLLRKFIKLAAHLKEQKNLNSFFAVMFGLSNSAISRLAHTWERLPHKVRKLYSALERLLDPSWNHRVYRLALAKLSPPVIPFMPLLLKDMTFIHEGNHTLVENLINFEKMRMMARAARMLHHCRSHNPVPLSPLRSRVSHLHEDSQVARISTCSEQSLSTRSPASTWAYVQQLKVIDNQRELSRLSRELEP
Chain of Cytochrome P450 3A4 (Homo sapiens) (P08684 whole entry, looked up): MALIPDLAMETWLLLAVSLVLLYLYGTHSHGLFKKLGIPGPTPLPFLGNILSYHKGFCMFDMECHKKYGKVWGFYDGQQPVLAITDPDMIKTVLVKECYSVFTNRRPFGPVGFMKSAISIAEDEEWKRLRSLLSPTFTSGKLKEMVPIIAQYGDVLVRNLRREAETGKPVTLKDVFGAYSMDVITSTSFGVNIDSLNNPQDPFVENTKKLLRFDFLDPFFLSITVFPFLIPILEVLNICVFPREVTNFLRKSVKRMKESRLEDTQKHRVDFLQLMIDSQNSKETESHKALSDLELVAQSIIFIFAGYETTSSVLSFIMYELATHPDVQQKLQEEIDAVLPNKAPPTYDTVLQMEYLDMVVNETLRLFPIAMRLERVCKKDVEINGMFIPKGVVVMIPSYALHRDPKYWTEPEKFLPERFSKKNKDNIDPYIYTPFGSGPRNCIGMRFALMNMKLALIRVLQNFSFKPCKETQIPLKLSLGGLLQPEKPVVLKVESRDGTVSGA
Chain of Dual specificity protein kinase CLK4 (Homo sapiens) (Q9HAZ1 whole entry, looked up): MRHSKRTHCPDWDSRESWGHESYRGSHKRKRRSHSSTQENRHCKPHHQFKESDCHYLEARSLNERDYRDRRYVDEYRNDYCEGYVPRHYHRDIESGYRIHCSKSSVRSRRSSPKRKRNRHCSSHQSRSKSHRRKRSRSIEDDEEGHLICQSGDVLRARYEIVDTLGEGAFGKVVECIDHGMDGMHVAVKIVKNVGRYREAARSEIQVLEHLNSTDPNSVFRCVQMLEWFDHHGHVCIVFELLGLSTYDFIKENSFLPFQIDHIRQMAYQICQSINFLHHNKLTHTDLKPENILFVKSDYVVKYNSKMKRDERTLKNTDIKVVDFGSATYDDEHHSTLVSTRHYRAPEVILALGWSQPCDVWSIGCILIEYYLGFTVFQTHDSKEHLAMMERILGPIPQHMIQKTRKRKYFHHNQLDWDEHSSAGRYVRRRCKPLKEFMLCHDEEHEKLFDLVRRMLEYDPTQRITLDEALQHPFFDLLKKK

CN(C)Cc1ccccc1-c1nccc(NCc2cccs2)n1
Potency [1]: 794 nM (active) | activity change, negative = inhibition [2]: -11.6% (inactive) | activity, negative = inhibition [3]: 0.159% (inactive) | Potency [4]: > 46 µM (inactive) | Potency [5]: > 46 µM (inactive) | Potency [6]: inactive | Potency [7]: inactive | activity change, negative = inhibition [8]: 10.9% (inactive) | max response [8, 18]: 4.85% | max response [8, 19]: 9.23% | Potency [9]: inactive | outcome [10]: inactive

COCC(=O)N1CCC2(CC1)CCN(C(=O)NC(C)C)CC2
activity change, negative = inhibition [11]: -2.26% (inactive) | activity change, negative = inhibition [2]: 0.244% (inactive) | activity, negative = inhibition [3]: 6.66% (inactive) | Potency [5]: > 46 µM (inactive) | Potency [6]: inactive | Potency [12]: inactive | activity change, negative = inhibition [8]: 0.579% (inactive) | max response [8, 18]: 13.2% | max response [8, 19]: 16.2% | outcome [10]: inactive

Cn1cc(C(F)(F)F)nc1-c1ccc(OC[C@@H](O)CNCCOc2ccc(O)c(C(N)=O)c2)cc1
activity change, negative = inhibition [11]: -8.84% [at 38 µM] (inactive) | activity change, negative = inhibition [2]: -4.88% [at 38 µM] (inactive) | Potency [4]: > 46 µM (inactive) | Potency [5]: > 46 µM (inactive) | Potency [6]: inactive | Potency [12]: inactive | activity change, negative = inhibition [8]: 1.54% (inactive) | max response [8, 18]: -4.45% | max response [8, 19]: -2.61% | outcome [10]: inactive

COCC(=O)N1CCC2(CCN(Cc3ccc(C#N)cc3)CC2)CC1
activity change, negative = inhibition [11]: -9.28% (inactive) | activity, negative = inhibition [3]: -0.16% (inactive) | Potency [5]: > 46 µM (inactive) | Potency [6]: inactive | Potency [12]: inactive | activity change, negative = inhibition [8]: 4.27% (inactive) | max response [8, 18]: 17% | max response [8, 19]: 24.9% | outcome [10]: inactive

OC[C@H]1O[C@@H](n2cnc3c(NCc4ccco4)ncnc32)[C@H](O)[C@@H]1O
activity change, negative = inhibition [8]: -9.06% (inactive) | max response [8, 18]: -12.6% | max response [8, 19]: -19.8% | outcome [10]: inactive

COc1cccc(-c2ccc3ncnc(NCc4ccccc4OC)c3c2)c1
Potency [4]: > 46 µM (inactive) | Potency [5]: > 46 µM (inactive) | Potency [6]: inactive | Potency [12]: inactive | Potency [7]: inactive | activity change, negative = inhibition [8]: 5.94% (inactive) | max response [8, 18]: -19.3% | max response [8, 19]: -13.1% | Potency [9]: inactive | outcome [10]: inactive

Cn1cccc1C(=O)N1CCC2(CCCN(c3ccncc3)C2)CC1
activity change, negative = inhibition [11]: 11.9% (inactive) | activity, negative = inhibition [3]: 0.921% (inactive) | Potency [5]: > 46 µM (inactive) | Potency [6]: inactive | Potency [12]: inactive | activity change, negative = inhibition [8]: 5.74% (inactive) | max response [8, 18]: 8.08% | max response [8, 19]: 18.3% | outcome [10]: inactive

O=c1c(-c2cccs2)nc2cnc(Nc3ccccc3)nc2n1C[C@H]1CCCO1
activity change, negative = inhibition [11]: -12.9% (inactive) | Potency [1]: 2510 nM (active) | activity change, negative = inhibition [2]: -16.9% (inactive) | activity, negative = inhibition [3]: 22.1% (inactive) | Potency [4]: > 9.22 µM (inactive) | Potency [5]: > 46 µM (inactive) | Potency [6]: inactive | Potency [12]: inactive | Potency [13]: inactive | Potency [14]: inactive | Potency [9]: inactive | outcome [10]: inactive | Potency [15]: inactive | Potency [16]: inactive | Potency [17]: inactive

Reference: PubChem BioAssay (NCATS)
